Results as given in PubChem BioAssay (NCATS).
Records with an inconclusive call do not appear. The source made the active and inactive calls. The call rests on the fitted dose curve; in most records, active means well fitted inhibition curve with a large enough effect; inconclusive means small, poorly fitted or top-dose-only effect; inactive means flat fitted curve, though single readings scatter.

Tests used:
Assay in all cases: qHTS profiling for inhibitors of Plasmodium falciparum proliferation (AID 504749); further: nearly all actives have a fitted effect of over 60% in size
Details in all cases: P. falciparum in erythrocytes, SYBR Green DNA, 72 h; series mostly up to 28.7 µM
CP291 = tested on: CP291
Outline: (§1)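 P. falciparum-infected erythrocytes (0.3% parasitemia, 2.5% hematocrit) incubated with compound 72 h at 37 C, 5% CO2. Parasite DNA detected by SYBR Green after lysis, overnight at room temperature; normalised to 0.29 uM artemisinin and DMSO.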

CP297 = tested on: CP297
Outline: as §1

CP305 = tested on: CP305
Outline: as §1

CP315 = tested on: CP315
Outline: as §1

CP325 = tested on: CP325
Outline: as §1

CP329 = tested on: CP329
Outline: as §1

CP335 = tested on: CP335
Outline: as §1

DFO2036 = tested on: DFO2036
Outline: as §1

DIV14 = tested on: DIV14
Outline: as §1

DIV17 = tested on: DIV17
Outline: as §1

DIV30 = tested on: DIV30
Outline: as §1

Dd2 = tested on: Dd2
Outline: as §1

ECU = tested on: ECU
Outline: as §1

FAB9 = tested on: FAB9
Outline: as §1

GB4 = tested on: GB4
Outline: as §1

HB3 = tested on: HB3
Outline: as §1

ICS = tested on: ICS
Outline: as §1

JCK = tested on: JCK
Outline: as §1

N140 = tested on: N140
Outline: as §1

P93_24 = tested on: P93_24
Outline: as §1

Measured: Potency

C=CC(C)(O)CC/C=C(\C)CCC=C(C)C (stereo not given)
inactive: all assays above

OC[C@H]1O[C@@H]2O[C@H]3[C@H](O)[C@@H](O)[C@@H](O[C@H]4[C@H](O)[C@@H](O)[C@@H](O[C@H]5[C@H](O)[C@@H](O)[C@@H](O[C@H]6[C@H](O)[C@@H](O)[C@@H](O[C@H]7[C@H](O)[C@@H](O)[C@@H](O[C@H]1[C@H](O)[C@H]2O)O[C@@H]7CO)O[C@@H]6CO)O[C@@H]5CO)O[C@@H]4CO)O[C@@H]3CO
inactive: all assays above

CCCCCCCCCCCCCCCCCC[N+](C)(C)CCC[Si](OC)(OC)OC
inactive: all assays above

Nc1nc(=O)n([C@@H]2CS[C@H](CO)O2)cc1F
inactive: all assays above

NC(=O)[C@@H]1CCCN1C(=O)[C@H](Cc1cnc[nH]1)NC(=O)[C@@H]1CCC(=O)N1
inactive: all assays above

CCC(C(=O)NC(N)=O)c1ccccc1 (stereo not given)
inactive: all assays above

CC(C)(C)c1ccc2c(S(=O)(=O)O)c(C(C)(C)C)ccc2c1
inactive: all assays above

COC(=O)c1ccccc1O
inactive: all assays above

C[Si](C)(C)O[Si](C)(C)C
inactive: all assays above

CC(C)[C@@H](N)C(=O)O
inactive: all assays above

O=C(NNCNNC(=O)c1ccncc1)c1ccncc1
inactive: all assays above

CCOC(C)OCC
inactive: all assays above

CNC(=O)C[C@@H](N)C(=O)N[C@@H](C(=O)N[C@@H]1C(=O)N2[C@@H]1SC(C)(C)[C@@H]2C(=O)O)c1ccc(O)cc1
inactive: all assays above

CCOc1ccc(S(=O)(=O)O)c2cccnc12
inactive: all assays above

CCOC(=S)SSC(=S)OCC
inactive: all assays above

CC(CC=O)CCCC(C)(C)O (stereo not given)
inactive: all assays above

N=C(N)n1cccn1
inactive: all assays above

c1ccc(-n2cnnn2)cc1
inactive: all assays above

CC1=CC(=O)NS(=O)(=O)O1
inactive: all assays above

CCCCCCCCCC(=O)NO
inactive: all assays above

Cc1c(Cl)cccc1Nc1ncccc1C(=O)O
inactive: all assays above

O=C(CCCCCCCCCCCCC1CCCC1)Nc1ccc(S(=O)(=O)c2ccc(NC(=O)CCCCCCCCCCCCC3CCCC3)cc2)cc1
inactive: all assays above

C[Se]CC[C@H](N)C(=O)O
inactive: all assays above

CC1C(=O)CC2C3(C)CCC2(C(C)C(=O)O)C(=O)C13 (stereo not given)
inactive: all assays above

C[C@H](CCC(=O)O)[C@H]1CC[C@H]2[C@@H]3CC[C@@H]4C[C@H](O)CC[C@]4(C)[C@H]3C[C@H](O)[C@]12C
inactive: all assays above

N[C@H](CC(=O)O)C(=O)O
inactive: all assays above

O=C(O)Cc1cc(I)c(Oc2ccc(O)c(I)c2)c(I)c1
inactive: all assays above

CCCCC[C@H](O)/C=C/[C@@H]1[C@H]2C/C(=C/CCCC(=O)O)O[C@H]2C[C@H]1O
inactive: all assays above

CC(=O)Nc1ccc(OC(=O)c2ccccc2O)cc1
inactive: all assays above

NC(=O)[C@H]1O[C@@H](O)[C@H](O)[C@@H](O)[C@@H]1O
inactive: all assays above

CC(=O)Nc1ccc(OC(C)=O)cc1
inactive: all assays above

CC(C)(C)CC(C)(C)c1cc(Cc2cc(C(C)(C)CC(C)(C)C)cc(-n3nc4ccccc4n3)c2O)c(O)c(-n2nc3ccccc3n2)c1
inactive: all assays above

CN1C(=O)OC(C)(C)C1=O
inactive: all assays above

COc1ccc(C(=O)CCC(=O)O)c2ccccc12
inactive: all assays above

CC(C)(Oc1ccc(C2CCCc3ccccc32)cc1)C(=O)O (stereo not given)
inactive: all assays above

CN(Cc1ccccc1)Cc1ccccc1
inactive: all assays above

CCCCC
inactive: all assays above

CC1(C)S[C@@H]2[C@H](NC(=O)C3(N)CCCCC3)C(=O)N2[C@H]1C(=O)O
inactive: all assays above
